TDP1 cell CPT – qHTS for Inhibitors of human tyrosyl-DNA phosphodiesterase 1 (TDP1): qHTS in cells in presence of CPT; chicken DT40 Tdp1-/-;hTDP1 cells + 20 nM CPT, ATP luminescence, 48 h; 12% of 420,000 active; Potency, µM (highest dose often 46.2 µM), without a hit: at the top dose activity change, negative = growth inhibition, usual class: inhibitors; note: potency is the fitted concentration of half-maximal effect; nearly all actives have a fitted effect of over 55% in size
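Cell growth measured by CellTiter-Glo luminescence after a minimum 48 h, 37 C compound exposure with 20 nM CPT in Tdp1-knockout DT40 cells stably expressing hTDP1, seeded 400/well; qHTS titration format.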
DT40 TDP1 no CPT – qHTS for Inhibitors of human tyrosyl-DNA phosphodiesterase 1 (TDP1): qHTS in cells in absence of CPT | AID 686978, 2013 | DT40 Tdp1-/- hTDP1 cells, no CPT, ATP luminescence, 48 h | Potency, µM (doses to about 46.2 µM), inactives show top-dose activity change, negative = growth inhibition, most hits filed as inhibitors | 15% of 420,000 active; note: potency is the fitted concentration of half-maximal effect; nearly all actives have a fitted effect of over 55% in size
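Luminescent ATP content (CellTiter-Glo) served as the growth readout. Knockout chicken DT40 cells expressing human TDP1 were exposed to compounds without camptothecin for a minimum 48 hr at 37 °C.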
HT1080NT lethal – qHTS for induction of synthetic lethality in tumor cells producing 2HG: qHTS for the HT-1080-NT fibrosarcoma cell line | Potency, µM (top dose mostly 46.1 µM), without a hit: top-dose activity, negative = less viability, actives largely listed as cytotoxic | 1.6% of 360,000 active | AID 686970, 2013 | HT-1080-NT fibrosarcoma viability, CellTiter-Glo ATP luminescence, 48 h;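 note: NT is the 2HG producing partner of a matched IDH1 knockdown line; potency is the fitted concentration of half-maximal effect; 0% = DMSO-treated cells and -100% = media-only wells without cells; nearly all actives have a fitted effect of over 55% in size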
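A 48-hour cytotoxicity screen used HT-1080-NT cells plated 2 hours before compound delivery. ATP-based CellTiter-Glo luminescence measured viability, normalized to DMSO and no-cell controls.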
IL-1B inflam inh – qHTS for Inhibitors of Inflammasome Signaling: IL-1-beta AlphaLISA Primary Screen | activity change, % at 57.5 µM | AID 743279, 2014 | 4.7% of 360,000 active | THP-1 LPS/ATP IL-1B secretion, AlphaLISA, 16 h; stronger effect = lower value; in the data active = activity change below about -50%; inconclusive = mostly about -30% to -49%
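Secreted IL-1B measured by AlphaLISA bead assay after 16 h compound exposure of THP-1 cells; compounds (final up to 57.5 uM) added 1 h before LPS (250 ng/mL) and ATP (1.25 mM) stimulation; lower signal means less secretion.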
HT1080 IDH1KD tx – qHTS for induction of synthetic lethality in tumor cells producing 2HG: qHTS for the HT-1080-IDH1KD cell line | HT-1080 IDH1 knockdown viability, ATP luminescence, 48 h | Potency, µM (top dose mostly 46.1 µM), inactives show at the highest dose activity, negative = toxicity, hits mostly cytotoxic | 2% of 360,000 active;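 note: potency is the fitted concentration of half-maximal effect; 0% = DMSO wells and -100% = cell-free medium wells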
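After a 2 h attachment period, IDH1KD HT-1080 cells took pin-transferred compound for 48 h at 37 °C; ATP-based luminescence after 10 min room-temperature reagent incubation reported viability.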
Starred values were filed as active, the others as inactive; ? = inconclusive; . = no result given; ! = repeats disagree; [ ] = another dose, or the depositor's remark. Rows were chosen to be rich in hits. Some 19% of all compounds tested hit in one or more screens of this group. Unless noted, calls come from the whole dose curve; as a rule, active = well fitted curve in the direction sought with a large enough effect; inconclusive = small, poorly fitted or top-dose-only effect, or another doubt; inactive = no such curve, though single readings can be large; an effect the other way counts as inactive or inconclusive. Unless noted, % is set by controls: 0 for no effect and ±100 for the full control effect.

SMILES | TDP1 cell CPT | DT40 TDP1 no CPT | HT1080NT lethal | IL-1B inflam inh | HT1080 IDH1KD tx
CNc1cc(N2CCN(C)CC2)ccc1[N+](=O)[O-] | -2% | -2% | 1% | 14 | 15%
COc1cccc(/C=C/c2nc3ccccc3c(=O)n2-c2ccc(Cl)cc2)c1OC | 15µM* | ? | . | . | .
Cc1ccc(Sc2ccc(C=C3C(=O)N(C)C(=O)N(C)C3=O)o2)cc1 | 18µM* | 18µM* | 25% | -12 | 13%
Cc1nc2ccccc2c(=O)n1-c1ccc(F)cc1 | 0% | 6% | 5% | 22 | 5%
CN(C)CC/C=C1/c2ccccc2Sc2ccc(Cl)cc21 | ? | 29µM*! | ? | -63*! | ?
Cn1c(CN2CCCCC2)nc2cc(NC(=O)c3cccc(Br)c3)ccc21 | ? | ? | ? | -78* | ?
C=CCc1cc(C=C2C(=O)N(C)C(=O)N(C)C2=O)cc(OCC)c1OCc1ccccc1 | ? | ? | ? | -11 | ?
c1ccc(CCCN2CCN(CCOC(c3ccccc3)c3ccccc3)CC2)cc1 | 9.2µM* | 13µM* | 23µM* | -16 | 23µM*
O=C(O)[C@@H](O)[C@H](O)[C@H](O)[C@@H](O)C(=O)O | -3% | 4% | . | . | .
CCCCOC(=O)c1ccc(NC(=O)c2c(O)[nH]c(=O)[nH]c2=O)cc1 | 21% | -2% | 0% | 15 | -3%
COC(=O)C1=C(c2ccc(OCc3ccccc3)cc2)C[C@@H]2CC[C@H]1N2C(=O)NCc1ccc(F)cc1 | 15µM* | 23µM* | -23% | ? | ?
CCOc1ccc(NC(=O)CSc2oc(-c3ccccc3)nc2S(=O)(=O)c2ccc(Cl)cc2)cc1 | 7.3µM* | 21µM* | . | . | .
O=C(COc1ccccc1Cl)N1CCN(CCc2ccncc2)CC1 | -10% | -19% | . | . | .
Nc1c(C(=O)NCCN2CCOCC2)c2nc3ccccc3nc2n1Cc1ccccc1 | ? | 23µM* | -6% | . | -5%
Cc1ccc2scc(N3CCN(C)CC3)c(=O)c2c1 | -20% | -15% | . | . | .
N[C@@H]1C[C@H]1c1ccccc1 | -2% | 0% | -12% | 22 | -4%
Cc1cnc(C)c(Nc2nc(C(N)Cc3ccc(C(F)(F)F)cc3)cs2)n1 (centres undefined) | 12µM* | 12µM* | ? | ? | 16µM*
CCCC(C)C1C(C#N)=C(N)Oc2c1c(=O)oc1ccccc21 (centres undefined) | -16% | ? | -3% | 1 | 8%[9.24 µM]
O=C(O)Cn1cc(/C=C2\C(=O)NC(=O)N(Cc3ccco3)C2=O)c2ccccc21 | 0.73µM* | ? | 2% | 5 | -13%
COc1cc(/C=C/c2ccc3ccccc3[n+]2C)cc(OC)c1OC | ? | 13µM* | . | . | .
COc1cccc2c1C(=O)c1c(O)c3c(c(O)c1C2=O)CC(O)(C(C)=NO)CC3OC1CC(N)C(O)C(C)O1 (centres undefined) | 0.21µM* | 0.18µM* | ? | -97* | 10µM*
CN(CC(=O)N[C@H](CO)Cc1ccccc1)C(=O)[C@H](CCS(C)=O)NC(=O)[C@@H](N)Cc1ccc(O)cc1 (some centres undefined) | -9%[4.12 µM] | -5%[4.12 µM] | . | . | .
CC(=O)N1Cc2cnnn2-c2ccccc2C1C#N (centres undefined) | -1% | 4% | 16% | 5 | 12%
CN(C)c1ccc(P(=O)(OC2CCCCC2)C(Nc2ccccc2)c2cccnc2)cc1 (centres undefined) | ? | 21µM* | -21% | -52* | -19%

Source: PubChem (National Center for Advancing Translational Sciences (NCATS))
